From PubChem BioAssay (Tox21) come the findings set out here.

Results filed as inconclusive are left out. Entries that show only a call come without a potency. Active and inactive are the calls of the source. Calls come from the whole dose curve; as a rule, active = well fitted cell-killing curve with a large enough effect in the repeat runs; inconclusive = weak or mixed curves, or effect the other way; inactive = flat fitted curve, though single readings scatter.

This assay in a line: qHTS assay to identify small molecule agonists of the constitutive androstane receptor (CAR) signaling pathway - cell viability counter screen (AID 1224836). Note: nearly all actives have a fitted effect of over 45% in size. As to conditions: HepG2-CYP2B6-hCAR viability, CellTiter-Fluor, 23 h, PK11195 added to every well; series mostly up to 92.4 µM. The text has this: U.S. Tox21 Program National Center for Advancing Translational Sciences [NCATS] NIH Chemical Genomics Center [NCGC] U.S. Environmental Protection Agency [EPA] National Institutes of Environmental Health Sciences [NIEHS] National Toxicology Program [NTP] U.S. Food and Drug Administration [FDA] Tox21 Assay Overview: The constitutive androstane receptor (CAR) is a nuclear receptor which regulates multiple drug metabolizing enzymes (DMEs) and transporters. Activating CAR will generally increase the transcription and subsequent translation of CYP2B6 and CYP3A4. These two DMEs represent about 50% of the drug metabolizing potential in the body. […] Recently, there have also been studies performed indicating CARs role in energy metabolism and cancer therapy. Therefore, inducing CARs activity could have a potential effect on diabetes and cancer. Identifying environmental toxins and compounds which modulate CAR, through the use of the Tox21 10K compound collection, will be an important step in determining the toxicity and potential therapeutic effects these factors will have on the human body. To differentiate true CAR agonists from cytotoxic substances, the assay is multiplexed with a cell viability assay.
Tox21 Assay Protocol Summary: A double-stable (hCAR and CYP2B6-2.2kb) transfected cell line, derived from human hepatoma (HepG2) cells, was utilized for the duration of the quantitative high-throughput screens. The HepG2-CYP2B6-hCAR cells were dispensed at 2500 cells/4 uL/well in 1536-well white solid bottom plates using a Multidrop Combi. After the assay plates were incubated at 37 C/5% CO2 for 4 hrs, 23 nL of compounds at 15 concentrations (from 5-48 columns) or positive control (from 1 to 4 columns) were transferred to the assay plates using a Pintool station. One uL of PK11195 (final concentration = 0.75 uM) was added, using a Flying Reagent Dispenser, inside each well. After a 23 hr incubation period at 37 C/5% CO2, 1 uL of CellTiter-Fluor reagent was added into each well of the assay plates using a Flying Reagent Dispenser. The fluorescence intensity in the plates was then measured using a ViewLux plate reader.
For orientation: Quantitative high-throughput screening tests each substance at several concentrations.
Regarding `C=CC(=C)C`, the Potency result is “inactive”.
As to `O=S1OCC2C(CO1)C1(Cl)C(Cl)=C(Cl)C2(Cl)C1(Cl)Cl` (stereo not given), the Potency result is “inactive”.
Still for that read-out and setting: the same measure for `Brc1cccc(-c2ccccc2)c1`: “inactive”.
Same read-out and setting: the value for `Cc1nn(-c2cc(NS(C)(=O)=O)c(Cl)cc2Cl)c(=O)n1C(F)F` was “inactive”; that for `CCCCCON=O` was “inactive”.
Turning to `CC(C)=CC1C(C(=O)OC(C#N)c2cccc(Oc3ccccc3)c2)C1(C)C` (stereo not given), the Potency result was “inactive”.
Consider `Oc1cccc(Cl)c1Cl`, for which the Potency result was “inactive”.
Still for that read-out and setting: the same measure for `CCCCCCC[CH2][Sn]([Cl])([Cl])[CH2]CCCCCCC`: “inactive”; for `Cc1ccccc1OP(=O)(Oc1ccccc1C)Oc1ccccc1C`: “inactive”; for `ClC(Cl)C(Cl)(Cl)Cl`: “inactive”.
Same read-out and setting: the same measure for `CC(C)N(C(=O)SC/C(Cl)=C/Cl)C(C)C`: “inactive”.
The same measure, in the same setting: the same measure for `COC(=O)c1cc(Oc2ccc(Cl)cc2Cl)ccc1[N+](=O)[O-]`: “inactive”.
In the case of `C[N+]1(C)[C@@H]2CC[C@H]1CC(OC(=O)C(CO)c1ccccc1)C2` (stereo not given in full), the Potency result was “inactive”.
Consider `CCC(C)c1cccc(C(C)CC)c1O` (stereo not given), for which the Potency entry is “inactive”.
For `CCN(CC)CCc1c[nH]c2ccccc12`, the Potency result is “inactive”.
Still for that read-out and setting: the value for `CC(Cl)CCl` (stereo not given) was “inactive”; that for `CC(C)C(Br)C(=O)NC(N)=O` (stereo not given) was “inactive”.
The same measure, in the same setting: the value for `c1ccc(Nc2ccc(Nc3ccccc3)cc2)cc1` was “inactive”; that for `Clc1ccc(C2(Cn3cncn3)OCCO2)c(Cl)c1` was “inactive”.
Still for that read-out and setting: the value for `C1=CCC=C1` was “inactive”; that for `COC(=O)C(C)N(C(=O)c1ccco1)c1c(C)cccc1C` (stereo not given) was “inactive”.
Consider `c1ccc2nc(N3CCNCC3)ccc2c1`, for which the Potency result was “inactive”.
On the same count and under the same terms, the value for `Cc1cc2c3c(c1)C(c1ccccc1)=N[C@@H](NC(=O)c1ccncc1)C(=O)N3CC2` was “inactive”; that for `CCc1cccc(C)c1N(C(=O)CCl)[C@@H](C)COC` was “inactive”.
As for `O=S(=O)(O)F`, the Potency result was “inactive”.
The same measure, in the same setting: the same measure for `C#CCO`: “inactive”; for `CCC(C)Nc1c([N+](=O)[O-])cc(C(C)(C)C)cc1[N+](=O)[O-]` (stereo not given): “inactive”.
With `CSC(=O)c1c(C(F)F)nc(C(F)(F)F)c(C(=O)SC)c1CC(C)C`, the Potency entry was “inactive”.
On to `O=C(N[C@H]1N=C(c2ccccc2F)c2cccc3c2N(CC3)C1=O)c1cc2ccccc2[nH]1`, for which the Potency entry is “inactive”.
In the case of `CN1C(=O)[C@@H](NC(=O)c2cc3ccccc3[nH]2)N=C(c2ccccc2)c2ccccc21`, the Potency entry is “inactive”.
On the same count and under the same terms, the same measure for `CCCCn1cc[n+](C)c1.[Cl][Fe-]([Cl])([Cl])[Cl]`: “inactive”; for `COP(=S)(OC)Oc1ccc([N+](=O)[O-])c(C)c1`: “inactive”.
Regarding `O=c1[nH]c(Cl)c(Cl)cc1Cl`, the Potency result is “inactive”.
On to `NC(=O)C(Cl)Cl`, for which the Potency result was “inactive”.
Same read-out and setting: the same measure for `CCNc1nc(NC(C)C(C)C)nc(SC)n1` (stereo not given): “inactive”; for `COP(=S)(NC(C)C)Oc1ccc(C)cc1[N+](=O)[O-]` (stereo not given): “inactive”.
Regarding `CCN(CC)CCN1C(=O)CN=C(c2ccccc2F)c2cc(Cl)ccc21`, the Potency result is “inactive”.
As for `CC(=O)[O-].CC(=O)[O-].CC(=O)[O-].[Sb+3]`, the viability change, negative = cytotoxic is -15.6% [at 3.27 µM] (inactive).
As to `CCOP(=O)(OCC)Oc1cc(C)nc(C(C)C)n1`, the Potency result was “inactive”.
Same read-out and setting: the same measure for `C#CCC1=C(C)C(OC(=O)C2C(C=C(C)C)C2(C)C)CC1=O` (stereo not given): “inactive”.
